This note sets out measurements from PubChem BioAssay AID504834 (National Center for Advancing Translational Sciences (NCATS), 2011).

The campaign covered roughly 320,000 compounds. About 22,000 (6.9%) were called active. Roughly 27% stayed inconclusive and do not appear here. The call rests on the fitted dose curve; in most records, active means well fitted inhibition curve with a large enough effect; inconclusive means small, poorly fitted or top-dose-only effect, or another doubt; inactive means no such curve, though single readings can be large or run the other way. The sample as a whole holds a higher share of actives than the screen did.
On the % scale 0 is the no-effect control and ±100 the full control effect; potency means the concentration at half of the fitted maximal effect.

This experiment can be described thus: Primary qHTS for delayed death inhibitors of the malarial parasite plastid, 96 hour incubation. The note with it: P. falciparum luciferase reporter growth; series mostly up to 28.7 µM; activity change, negative = inhibition: at the top concentration. From the text:
The goal of this screen is to discover new antimalarial compounds that act by inhibiting the development of the apicoplast in the malarial parasite Plasmodium falciparum. The biochemical processes that make this organelle essential for erythrocytic stage parasites are not well understood. However, antibiotics such as azithromycin and tetracycline, which target the apicoplast translational machinery, have a potent antimalarial effect.
We have developed a cell-based assay that measures parasite growth based on the expression of an integrated copy of a firefly luciferase reporter. To detect small molecules that cause this "delayed death" phenotype, erythrocytes infected with the luciferase-expressing parasites were incubated with compounds for either one or two generations, corresponding to 48 and 96 hours, respectively. Compounds that inhibit parasite growth in the second generation, but not the first, should be enriched in antimalarials that target the apicoplast. Growth inhibition is detected by a decrease in luciferase activity.
Assay Provider: David Fidock and Eric Ekland, Columbia University
Keywords: NIH Roadmap, MLPCN, MLI, MLSMR, qHTS, NCGC, qHTS, malaria, luciferase, viability
Four microliters of infected erythrocytes (2% hematocrit, 0.05% parasitemia final concentration) in culture medium were dispensed and the plates incubated for 96 hours at 37 C in 5% CO2. Two microliters of luciferase detection reagent was added and luminescence was detected by a ViewLux (PerkinElmer) reader.
For `COc1cc(OC)c(S(=O)(=O)Nc2ccccc2C(=O)O)cc1S(=O)(=O)Nc1ccccc1C(=O)O`, the “activity change, negative = inhibition” value was -13.4% (inactive).
Turning to `CCOc1cccc(-c2nn3c(-c4ccccn4)nnc3s2)c1`, the Potency was 8.28 µM (active).
Take `CC(C)(C)OC(=O)NCCCCCC(=O)N/N=C/c1coc2ccccc2c1=O`: the “activity change, negative = inhibition” value was 80.7% (inactive).
Still for that read-out and setting: the same measure for `COc1cccc(/C=C2\Sc3ccc(C(=O)NCC4CCCO4)cc3N(C)C2=O)c1` (stereo not given): 11.3% (inactive).
Turning to `NS(=O)(=O)c1ccc(NC(=S)NC(=O)c2cccc(Br)c2)cc1`, the Potency is 13.1 µM (active).
For `NC(=O)COc1ccccc1C(=O)NC12CC3CC(CC(C3)C1)C2`, the “activity change, negative = inhibition” value is 27.2% (inactive).
On the same count and under the same terms, to `Cc1ccc2nc(-c3ccc(Br)cc3)cn2c1` belongs 238% (inactive).
On the same count and under the same terms, the same measure for `Cc1ccsc1/C=C1\SC(N2CCOCC2)=NC1=O`: 51.5% (inactive).
With `O=[N+]([O-])c1cc(C(F)(F)F)ccc1NCCc1ccncc1`, the “activity change, negative = inhibition” value is 15.8% (inactive).
On to `COc1ccc(C(C(=O)NC2CCCC2)N(CCCO)C(=O)Cn2nnc(-c3ccc(C)o3)n2)cc1` (stereo not given), for which the Potency was 3.7 µM (active).
With `COc1ccc(/C=C/c2nnc(NC(=O)C(C)C)s2)cc1`, the “activity change, negative = inhibition” value is -4.99% (inactive).
The same measure, in the same setting: the same measure for `COc1cc(NC(=S)N2CCCC(C)C2)c(OC)cc1Cl` (stereo not given): 3.26% (inactive); for `NC(=O)C1CCN(C(=O)c2ccc(F)c(S(=O)(=O)N3CCOCC3)c2)CC1`: 6.45% (inactive).
On the same count and under the same terms, to `O=C(CSC1=NS(=O)(=O)c2cc(F)ccc2N1)Nc1ccccc1F` belongs 60.3% (inactive).
For `CC(NC(=O)COc1ccc(-c2ccccc2)cc1)C1CCCO1` (stereo not given), the “activity change, negative = inhibition” value is 38.1% (inactive).
The same measure, in the same setting: the same measure for `COC(=O)C(C)n1cnc2c(nnn2-c2ccc(F)cc2)c1=O` (stereo not given): 39.5% (inactive).
The same measure, in the same setting: to `COc1cccc(NC(=O)CSc2nccn(-c3ccc4c(c3)OCCO4)c2=O)c1` belongs 23% (inactive).
On to `O=c1cc(N2CCCCC2)c(-c2ccccc2)nn1Cc1cccc(F)c1`, for which the Potency was 11.7 µM (active).
For the compound `COCCCNC(=O)C1CC(=O)N(c2ccc(C)cc2)C1` (stereo not given), the Potency was 11.7 µM (active).
Regarding `COc1ccc(-c2nc(CCNC(=O)c3ccc(Br)o3)cs2)cc1`, the Potency was 8.28 µM (active).
With `Cc1cc(NC(=O)C(C)SCC(=O)Nc2ccccc2N2CCCCC2)no1` (stereo not given), the Potency is 9.28 µM (active).
As for `CC(=O)Nc1ccc(-c2nc3ccccc3o2)cc1`, the “activity change, negative = inhibition” value was -22.4% (inactive).
On the same count and under the same terms, the same measure for `NS(=O)(=O)c1cc(C(=O)OCC(=O)NNC(=O)c2ccccc2)ccc1Cl`: 68.3% (inactive); for `COc1ccccc1C(C)NC(=O)Cc1ccsc1` (stereo not given): 2.57% (inactive); for `CSc1cc(C)[nH]c(=O)n1`: 0% (inactive).
Still for that read-out and setting: the same measure for `Cc1cccn2cc(-c3cccc(S(=O)(=O)N4CCCCC4)c3)nc12`: 5.08% (inactive); for `O=C(NCc1cccnc1)C12CC3CC(CC(C3)C1)C2`: 18.1% (inactive).
Same read-out and setting: the same measure for `CCOC(=O)c1c(-c2ccc(C)cc2C)csc1NC(=O)CSc1nnnn1C`: 8.94% (inactive); for `N#Cc1c(C(F)(F)F)cc(-c2ccccc2)nc1SCC(=O)N1CCOCC1`: 20.9% (inactive).
Consider `C=CCc1cc(C)ccc1OCCCn1ccnc1`, for which the Potency is 11.7 µM (active).
In the case of `Cc1ccc(C(=O)C(C)OC(=O)Cc2n[nH]c(=O)c3ccccc23)cc1C` (stereo not given), the “activity change, negative = inhibition” value was 19.1% (inactive).
On the same count and under the same terms, the same measure for `CC(=O)N[C@@H](C)C(=O)N1CCC(n2nccc2NC(=O)CCCc2ccccc2)CC1`: -4.67% (inactive); for `CN(C)c1ccc(/C=C/C(=O)c2ccc(O)cc2)cc1[N+](=O)[O-]`: -16.4% (inactive); for `NC(=O)c1cc(S(=O)(=O)NCCCc2ccco2)cs1`: 23.8% (inactive).
`Cc1cc(NS(=O)(=O)c2ccc(NC(=O)c3cccnc3)cc2)nc(C)n1`: the “activity change, negative = inhibition” value is 20.1% (inactive).
Same read-out and setting: to `CCCCCn1c(=O)[nH]c2cc(C(=O)NCCCN3CCCCC3C)ccc2c1=O` (stereo not given) belongs 11.9% (inactive).
`COc1ccc(NC(=O)CN(C)C(=O)/C=C/c2cn(Cc3ccccc3)nc2-c2cccnc2)cc1`: the Potency was 9.28 µM (active).
In the case of `CCOc1ccc(NC(=O)c2ccc(NC(=O)CN3C(=O)C(=O)N(CC(C)C)C3=O)cc2)cc1`, the “activity change, negative = inhibition” value was 70.2% (inactive).
Still for that read-out and setting: the same measure for `CCN(CC(=O)Nc1ccccc1OC)C(=O)CC1CC2CCC1C2` (stereo not given): -22% (inactive); for `COc1ccccc1CCCNC(=O)C1CCC(=O)N(CCN2CCOCC2)C1` (stereo not given): 6.7% (inactive).
As to `COc1ccccc1CNC(=O)CSc1nc(=O)n(Cc2ccncc2)c2c1CCC2`, the Potency is 14.7 µM (active).
`O=C(Nc1ccccc1C(=O)O)c1ccc(N2C(=O)C3CC=CCC3C2=O)cc1` (stereo not given): the “activity change, negative = inhibition” value was 0% (inactive).
Still for that read-out and setting: the same measure for `COc1ccc(/C=N/OCc2ccccc2C#N)c(OC)c1`: 135% (inactive); for `Cc1cccc(C(=O)N2CCCC(Nc3ccc(C(C)C)cc3)C2)n1` (stereo not given): 25.2% (inactive).
Still for that read-out and setting: to `O=C(NC1CCCC1)C(c1c(F)cccc1Cl)N(C(=O)c1csnn1)C1CC1` (stereo not given) belongs -4.38% (inactive).
As to `COc1ccc(N(CC(=O)Nc2cc(OC)cc(OC)c2)S(=O)(=O)c2c(C)n[nH]c2C)cc1`, the “activity change, negative = inhibition” value was 3.89% (inactive).
The same measure, in the same setting: the same measure for `Cc1ccnc(NC(=O)CCNS(=O)(=O)c2ccc(C)c(C)c2)c1`: 253% (inactive); for `COc1ccccc1OC(=O)c1ccc(C)c(S(=O)(=O)N2CCOCC2)c1`: 26.4% (inactive); for `O=C(OCc1ccccc1)c1ccc(O)cc1`: 17.2% (inactive).
In the case of `Cc1c(C(=O)N2CCCc3ccccc32)sc2nc(-c3ccccc3)cn12`, the “activity change, negative = inhibition” value was -10.5% (inactive).
